High-throughput results from PubChem.
FLuc inh: Photinus pyralis luciferase inhibition; 76,000 compounds, 2.5% hits; Potency, µM (doses to about 115 µM), actives largely listed as inhibitors; purified P. pyralis luciferase, luminescence, biochemical; P08659; note: nearly all actives have a fitted effect of over 65% in size
Target sequence (P08659 whole entry, looked up): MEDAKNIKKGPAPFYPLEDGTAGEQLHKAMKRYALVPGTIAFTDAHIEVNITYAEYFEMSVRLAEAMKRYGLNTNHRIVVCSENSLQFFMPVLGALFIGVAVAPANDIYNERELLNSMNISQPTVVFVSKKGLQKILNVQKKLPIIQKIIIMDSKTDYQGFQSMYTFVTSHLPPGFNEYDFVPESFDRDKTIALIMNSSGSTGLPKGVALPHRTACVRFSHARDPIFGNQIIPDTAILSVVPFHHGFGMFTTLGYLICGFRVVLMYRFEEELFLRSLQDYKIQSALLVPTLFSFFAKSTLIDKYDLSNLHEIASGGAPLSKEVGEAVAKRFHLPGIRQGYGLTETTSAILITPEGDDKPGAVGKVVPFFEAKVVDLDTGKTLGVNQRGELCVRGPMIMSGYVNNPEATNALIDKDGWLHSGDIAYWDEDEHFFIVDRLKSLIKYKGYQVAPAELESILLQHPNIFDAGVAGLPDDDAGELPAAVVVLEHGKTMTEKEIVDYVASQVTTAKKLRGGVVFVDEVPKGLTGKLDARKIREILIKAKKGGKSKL
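Luminescence read by CCD imaging after purified firefly luciferase (10nM final) was added to substrate buffer holding 10uM D-luciferin and 10uM ATP, pH 7.5, pre-dosed with compound.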
NPR1 antag: antagonists of human natriuretic peptide receptor Npr1 | P16066 | AID 1347048 | Potency, µM (titrated, usually from 46.3 µM), without a hit: at the highest dose activity change, negative = inhibition, most hits filed as inhibitors | 76,000 compounds, 1.6% hits | HEK293 hNpr1 GloSensor cGMP, ANP-stimulated luminescence; calls by dose curve; note: nearly all actives have a fitted effect of over 60% in size
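Compound pre-incubated 30 min at room temperature on GloSensor-loaded HEK293 cells stably carrying hNpr1 and the pGS-40F cGMP biosensor. Stimulation uses hNppA at 0.1 nM final; luminescence is taken at baseline and 20 min post-agonist.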
NIH3T3 tox: kills NIH 3T3 cells | NIH 3T3 viability, CellTiter-Glo ATP luminescence, 48-72 h | Potency, µM (series often up to 96.7 µM), for inactives: at the highest dose activity change, negative = cytotoxicity, usual class: inhibitors | 94,000 compounds, 4.3% hits; note: nearly all actives have a fitted effect of over 55% in size
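Cells were seeded at 400 per well, treated with pin-transferred compound, and kept 48 or 72 hr at 37 °C before CellTiter-Glo addition and luminescence imaging of cellular ATP.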
HEK293 tox: HEK 293 cell cytotoxicity | HEK 293 viability, ATP luminescence (CellTiter-Glo), 48-72 h | Potency, µM (highest dose often 115 µM), without a hit: at the top dose activity change, negative = cytotoxicity, most hits filed as inhibitors | 94,000 compounds, 6.6% hits | AID 1345083; note: nearly all actives have a fitted effect of over 60% in size
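Luminescence from cellular ATP, measured with CellTiter-Glo, indicates HEK 293 viability. Cells plated at 250 cells/well are treated with compound for 48 or 72 hr at 37 degree Celsius before reagent addition.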
GPT2 inhibitor: GPT2 alanine aminotransferase inhibition; Q8TD30; Recombinant GPT2, coupled pyruvate oxidase/HRP Amplex Red fluorescence; Potency, µM (doses to about 57.7 µM), without a hit: top-dose activity change, negative = inhibition, usual class: inhibitors; 100,000 compounds, 0.25% hits; note: nearly all actives have a fitted effect of over 60% in size
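Fluorescence read-out: pyruvate from GPT2 turnover coupled to pyruvate oxidase, HRP and Amplex Red (0.2mM ThPP, 0.2U/mL PO and HRP, 50uM Amplex final). Substrates 250uM a-KG, 2mM L-alanine; enzyme 10ng/uL; 30 min RT.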
Active calls of the source: *; [ ] = dose if it differs, or a comment. An excerpt weighted towards active compounds, which were near 10% of everything screened. Unless noted, calls come from the whole dose curve; as a rule, active = well fitted curve in the direction sought with a large enough effect; inconclusive = small, poorly fitted or top-dose-only effect, or another doubt; inactive = no such curve, though single readings can be large; an effect the other way counts as inactive or inconclusive. % is set by controls: 0 for no effect and ±100 for the full control effect; potency is the fitted concentration of half-maximal effect.

Screening COc1cccc2c1OCC(CNC(=O)c1ccccc1N1CCCC1)C2 (stereo not drawn) returned FLuc inh inactive, NPR1 antag 3%, NIH3T3 tox 2%, HEK293 tox 89µM* and GPT2 inhibitor 0%.
Screening CSc1ccc(-c2cccc(C(=O)NCC(=O)NC3CCCC3)c2)cc1 returned NIH3T3 tox -39%, HEK293 tox inconclusive and GPT2 inhibitor inactive.
For O=C(NC1CC1)C1CCCN(Cc2cccc(-c3cccs3)c2)C1 (stereo not drawn) the results were NIH3T3 tox inconclusive, HEK293 tox 40µM* and GPT2 inhibitor -3%.
COc1ccc(-c2ccc3ncc(Nc4cccnc4OC)n3n2)cc1OC was read as FLuc inh inactive, NPR1 antag -1%[70.6 µM], NIH3T3 tox -82%[138 µM], HEK293 tox 14µM* and GPT2 inhibitor inconclusive.
O=C(NC1CCCCCC1)c1ccc2nccn2c1 was read as FLuc inh 40µM*, NPR1 antag -16%[70.6 µM], NIH3T3 tox -29%[138 µM], HEK293 tox inconclusive and GPT2 inhibitor 2%[88.5 µM].
COc1ccccc1-c1ccnc(N[C@H]2CO[C@H]3[C@@H]2OC[C@@H]3NS(=O)(=O)c2cccc3cccnc23)n1 was read as FLuc inh inactive, NPR1 antag 6%, NIH3T3 tox -23%, HEK293 tox -19% and GPT2 inhibitor -6%.
For CS(=O)(=O)NC[C@H]1O[C@@H](CC(=O)N2CCN(c3ccccn3)CC2)[C@H](O)[C@@H]1O the results were FLuc inh inactive, NPR1 antag 4%[70.6 µM], NIH3T3 tox -9%[174 µM], HEK293 tox -5%[172 µM] and GPT2 inhibitor -6%[88.5 µM].
O=C(C1CCCN(c2nccc(Nc3ccccc3F)n2)C1)N1CCCC1 (stereo not drawn) was read as NIH3T3 tox 32µM*, HEK293 tox 45µM* and GPT2 inhibitor inconclusive.
Screening CC1Oc2ccc(NC(=O)COc3ccccc3)cc2CN(Cc2ccccc2)C1=O (stereo not drawn) returned FLuc inh inactive, NPR1 antag inconclusive, NIH3T3 tox inconclusive, HEK293 tox inconclusive and GPT2 inhibitor 3%.
O=C(c1ccc2c(c1)OCO2)N1CCN(c2cc(-c3ccc(F)cc3)[nH]n2)CC1 was read as FLuc inh inactive, NPR1 antag inconclusive, NIH3T3 tox 14µM*, HEK293 tox inconclusive and GPT2 inhibitor 0%.
O=c1c2c(n(Cc3cccnc3)n1-c1ccccc1)CN(CC1CCOC1)CC2 (stereo not drawn) was read as FLuc inh inactive, NPR1 antag 2%[70.6 µM], NIH3T3 tox inconclusive, HEK293 tox 2%[172 µM] and GPT2 inhibitor -6%[88.5 µM].
`Cn1ccc2cc(-c3ccc4c(n3)c(=O)ncn4CC3CC3)ccc21` gave FLuc inh 45µM*, NPR1 antag -11%[70.6 µM], NIH3T3 tox inconclusive, HEK293 tox -22%[172 µM] and GPT2 inhibitor 0%[88.5 µM].
For O=C(c1ccc2nc(-c3ccc(F)cc3)cn2c1)N1C[C@@H]2CCCN[C@@H]2C1 the results were FLuc inh inconclusive, NPR1 antag 2%, NIH3T3 tox inconclusive, HEK293 tox -20% and GPT2 inhibitor 3%.
`O=C(c1nc2cccnc2n(CCc2ccccc2)c1=O)N1CCN(C(=O)C2CC2)CC1` gave NIH3T3 tox -9%, HEK293 tox 1% and GPT2 inhibitor -1%.
For CCCCCC(=O)N1CCC[C@H]1C(=O)N[C@@H](Cc1ccc(O)cc1)C(=O)OC the results were GPT2 inhibitor -11%.
For O=C(NC1CCCC1)C1CCCN(Cc2cccc(-c3cccs3)c2)C1 (stereo not drawn) the results were NIH3T3 tox inconclusive, HEK293 tox 45µM* and GPT2 inhibitor 4%.
COCCNC(=O)Cc1c[nH]c2ncc(-c3ccccc3)cc12 was read as FLuc inh inactive, NPR1 antag 0%[70.6 µM], NIH3T3 tox inconclusive, HEK293 tox -17%[172 µM] and GPT2 inhibitor inactive.
`Cc1nnc2ccc(N3CCCN(C(=O)NC4CCCC4)CC3)nn12` gave NIH3T3 tox -5% and HEK293 tox inactive.
